# Assay outcomes: PubChem, National Center for Advancing Translational Sciences (NCATS)
# This is a sample that favours compounds with a hit; in the whole collection about 19% have one here.
# IL1B secr inh = qHTS for Inhibitors of Inflammasome Signaling: IL-1-beta AlphaLISA Primary Screen; THP-1 LPS/ATP IL-1B secretion, AlphaLISA, 16 h; hits give low values; activity change, % at 57.5 µM; actives 4.7% (n = 360,000); in the data active means activity change below about -50%; inconclusive means mostly about -30% to -49%
#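 Secreted IL-1B measured by AlphaLISA bead assay after 16 h compound exposure of THP-1 cells; compounds (final up to 57.5 uM) added 1 h before LPS (250 ng/mL) and ATP (1.25 mM) stimulation; lower signal means less secretion.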
# HT1080-NT tox = qHTS for induction of synthetic lethality in tumor cells producing 2HG: qHTS for the HT-1080-NT fibrosarcoma cell line. HT-1080-NT fibrosarcoma viability, CellTiter-Glo ATP luminescence, 48 h. Potency, µM (highest dose often 46.1 µM), inactives show at the top dose activity, negative = less viability, usual class: cytotoxic. actives 1.6% (n = 360,000). AID 686970, 2013;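 further: NT is the 2HG producing partner of a matched IDH1 knockdown line; potency means the concentration at half of the fitted maximal effect; 0% = DMSO-treated cells and -100% = media-only wells without cells; nearly all actives have a fitted effect of over 55% in size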
#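 Viability by CellTiter-Glo luminescence after 48 h compound exposure at 37C of HT-1080-NT cells (750/well, RPMI, 5% FBS). % activity scaled between DMSO wells and medium-only wells, then curve-fitted and categorized by curve class.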
# HT1080 IDH1KD tx = qHTS for induction of synthetic lethality in tumor cells producing 2HG: qHTS for the HT-1080-IDH1KD cell line | HT-1080 IDH1 knockdown viability, ATP luminescence, 48 h | Potency, µM (doses to about 46.1 µM), for inactives: top-dose activity, negative = toxicity, usual class: cytotoxic | actives 2% (n = 360,000) | AID 686971, 2013;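 further: potency means the concentration at half of the fitted maximal effect; 0% = DMSO wells and -100% = cell-free medium wells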
#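 IDH1KD HT-1080 cells, 750/well, RPMI + 5% FBS; compound pinned after 2 h settling; 48 h, 37 °C; CellTiter-Glo luminescence; % activity normalised to DMSO and no-cell wells; curves fitted, classed by r2 and efficacy.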
# TDP1 cell noCPT = qHTS for Inhibitors of human tyrosyl-DNA phosphodiesterase 1 (TDP1): qHTS in cells in absence of CPT. actives 15% (n = 420,000). Potency, µM (highest dose often 46.2 µM), for inactives: at the highest dose activity change, negative = growth inhibition, actives largely listed as inhibitors. AID 686978, 2013. DT40 Tdp1-/- hTDP1 cells, no CPT, ATP luminescence, 48 h; further: potency means the concentration at half of the fitted maximal effect; nearly all actives have a fitted effect of over 55% in size
#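 Growth of hTDP1-complemented DT40 Tdp1-knockout cells is measured by ATP luminescence after at least 48 hr compound exposure at 37 °C, with DMSO substituting for the 20 nM CPT used in the parallel screen.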
# DT40 TDP1 CPT = qHTS for Inhibitors of human tyrosyl-DNA phosphodiesterase 1 (TDP1): qHTS in cells in presence of CPT | chicken DT40 Tdp1-/-;hTDP1 cells + 20 nM CPT, ATP luminescence, 48 h | Potency, µM (doses to about 46.2 µM), inactives show at the top dose activity change, negative = growth inhibition, actives largely listed as inhibitors | actives 12% (n = 420,000); further: potency means the concentration at half of the fitted maximal effect; nearly all actives have a fitted effect of over 55% in size
#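 Chicken DT40 Tdp1-/- cells complemented with human TDP1, 400 cells/well, exposed to compounds plus 20 nM camptothecin for at least 48 h at 37 C; viability read as ATP content by CellTiter-Glo luminescence.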
# * marks the source's active call; other numbers are inactive results; u = inconclusive; x = no result shown; [ ] = remark or other dose. Unless noted, the call rests on the fitted dose curve; in most records, active means well fitted curve in the direction sought with a large enough effect; inconclusive means small, poorly fitted or top-dose-only effect, or another doubt; inactive means no such curve, though single readings can be large; an effect the other way counts as inactive or inconclusive. Unless noted, on the % scale 0 is the no-effect control and ±100 the full control effect.
SMILES,IL1B secr inh,HT1080-NT tox,HT1080 IDH1KD tx,TDP1 cell noCPT,DT40 TDP1 CPT
CCN(Cc1ccccc1)S(=O)(=O)c1ccc(C(=O)Nc2nnc(C)o2)cc1,70,-22%,u,u,23µM*
CCc1nc2ccc(C(=O)NCCCN3CCCC3=O)cn2c1N(CC)C(C)=O,31,16%,u,-8%,2%
O=C1c2ccccc2/C(=C\c2ccc(Br)s2)N1c1ccccc1,37,8%,-10%,u,u
Cc1cccc(NC(=O)C2CCN(C(=O)c3ccccc3C)CC2)n1,7,10%,0%,-13%,-10%
COCCN(C(=O)c1ccc(OC2CCN(S(=O)(=O)N(C)C)CC2)cc1)C(C)C,31,1%,-8%,13µM*,u
COc1ccc([C@H]2CC(=O)C=C(c3ccc4ccccc4c3)C2)cc1OC,u,9%,13%,16µM*,u
CCOC(=O)C1CCN(C(=O)c2c(C)oc3c2C(=O)c2ccccc2C3=O)CC1,-76*,-6%,-15%,7.3µM*,5.2µM*
O=C(C[n+]1cc(-c2ccc(Cl)c(Cl)c2)n2c1CCC2)N1c2ccccc2Sc2ccccc21,-25,u,u,23µM*,16µM*
CC(C)c1ccc(Nc2c(-c3ccccn3)nc3ccccn23)cc1,x,x,x,2.1µM*,9.2µM*
Cc1cc(C)cc(C(=O)NC(CC(N)=O)c2ccc(N3CCN(C)CC3)c([N+](=O)[O-])c2)c1 (configuration not stated),-2,10%,11%,2%,2%
COC(=O)c1ccccc1NC(=O)CCS(=O)(=O)c1nc(-c2ccc3c(c2)OCO3)cc(C(F)(F)F)n1,x,x,x,3.3µM*,2.9µM*
COCCNC(=S)N/N=C(\C)c1ccc(Cl)c(Cl)c1,-5,11%,11%,21µM*,23µM*
O=C(/C=C/c1cccc(O)c1)c1ccc(N2CCOCC2)cc1,-94*,-7%,-28%,15µM*,u
COCCn1cnc2c(c1=O)c1nc3ccccc3nc1n2/N=C/c1ccc(OC)c(OC)c1,9,12%,9%,16µM*,18µM*
CC(C)N1CCC(N2CCN(CCCn3cccn3)CC2CCO)CC1 (configuration not stated),4,1%,-1%,-14%,-11%
COc1cc(C(=O)OCCN2CCOCC2)cc(OC)c1OC,15,9%,11%,-6%,-16%
O=C(Nc1cc(S(=O)(=O)N2CCCC2)ccc1Cl)c1cc(F)c(F)c(F)c1F,-99*,0%,-1%,-30%,-21%
CCCCN(C(=O)C(C)Oc1ccc(Br)cc1)c1c(N)n(Cc2ccccc2)c(=O)[nH]c1=O (configuration not stated),-7,-10%,-19%,u,u
COc1ccc(S(=O)(=O)c2c(O)c3ccc(C(=O)NCc4ccccc4)cc3[nH]c2=O)cc1,x,x,x,-5%,18%
Cc1cc(C)c(NC(=O)C2CCN(S(C)(=O)=O)CC2)c(C)c1,11,1%,4%,-17%,-20%
Cc1ccc2nc(-c3ccccn3)c(N)n2c1,-4,-27%,u,u,u
CC(=O)C[C@H]1c2cc(C(F)(F)F)ccc2S(=O)(=O)N1c1ccc(N(C)C)cc1,21,-6%,-2%,15µM*,7.9µM*
CCN(C(=O)COC(=O)CCOc1ccc(C(C)(C)C)cc1)c1c(N)n(Cc2ccccc2)c(=O)[nH]c1=O,-16,5%,3%,3.7µM*,12µM*
COc1cccc(C(=O)Nc2ccc(NC(=O)C3C4C=CC(C4)C3C(=O)O)cc2)c1 (configuration not stated),13,-3%,-30%,u,-22%
CCn1c(Cc2ccc(OC)cc2)nc2ccccc21,-51*,-8%,-12%,-28%,u
SMILES,IL1B secr inh,HT1080-NT tox,HT1080 IDH1KD tx,TDP1 cell noCPT,DT40 TDP1 CPT
CC(=O)c1ccc(CC2SC(N)=NC2=O)cc1 (configuration not stated),-15,-3%,-3%,-2%,-9%
Cc1ccc(N2C(=O)[C@@H]3CSC(c4ccc(Cl)cc4)N3C2=O)cc1 (some centres not stated),x,x,x,-20%,2%
CC(=O)O[C@@]12CO[C@@H]1C[C@H](O)[C@@]1(C)C(=O)[C@H](O)C3=C(C)[C@@H](OC(=O)[C@H](O)[C@@H](NC(=O)OC(C)(C)C)c4ccccc4)C[C@@](O)([C@@H](OC(=O)c4ccccc4)[C@H]21)C3(C)C,x,x,x,0.0012µM*,0.0011µM*
Cc1ccc(-c2nc3ncccc3o2)cc1NC(=O)c1ccccc1,-7,14%,20%,-22%,-3%
O=C(COC(=O)c1cccc(Cl)c1)Nc1cccc(S(=O)(=O)NC2=NCCC2)c1,0,4%,-1%,13%,-11%
Cc1cc(/C=C2/SC(=S)N(c3ccc([N+](=O)[O-])cc3)C2=O)c(C)n1-c1cccnc1,39,-9%,-9%,1µM*,1.6µM*
Cc1ccccc1Nc1nc(N)nc(CN(C)c2ccccc2)n1,3,-3%,-9%,u,-19%
Cc1ccccc1NC(=O)CSc1nc2cc3c(cc2cc1C)CCC3,41,u,u,3.7µM*,4.6µM*
CC1(C(=O)NCc2cccs2)Cc2c(-c3ccccc3)ccnc2O1 (configuration not stated),35,u,u,6.5µM*,5.8µM*
O=C(CSc1nnc(-c2ccncc2)o1)N1CCc2ccccc2C1,8,-28%,0%,-12%,9%
O=C(NCC(c1ccco1)N1CCc2ccccc2C1)C(=O)Nc1ccc(F)cc1F (configuration not stated),-2,-3%,-13%,21µM*,18µM*
COc1ccc(CNC(=O)COc2ccc(C(=O)c3ccc(F)cc3)cc2)cc1,-8,u,5.2µM*,4.6µM*,2.6µM*
Cc1cnc(SCCN2CCOCC2)nc1C1CCCN(C(=O)c2cccc3c(C)c(C)[nH]c23)C1 (configuration not stated),x,x,x,16µM*,0%[9.04 µM]
COCCCN1C(=O)N(c2ccccc2)C(=O)C1CC(=O)Nc1ccc(F)cc1 (configuration not stated),0,0%,0%,-1%,u
O=C(NC(=O)c1ccccc1F)Nc1nc(-c2cccs2)cc(C(F)(F)F)n1,25,8%,0%,u,23µM*
O=C(CSc1nnc(-c2ccccc2)n1Cc1ccco1)Nc1ccc(S(=O)(=O)N2CCCC2)cc1,u,-4%[9.24 µM],7.1µM*,u,u
CN(CC1COc2ccccc2O1)C(=S)NC1CCCCC1 (configuration not stated),u,-7%,-12%,u,u
CNC(=O)c1ccsc1NC(=O)c1coc2ccccc2c1=O,2,26%,8%,18µM*,u
